According to PubChem BioAssay AID1117319 (Southern Research Institute, 2015):
Values joined by “and” are separate entries in the source; they are usually repeats but may differ in a detail not shown here. Equal entries are not always repeated. About 1,500 (0.58%) of roughly 260,000 compounds were called active. Inconclusive results (about 5%) are left out.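 Rule for the calls: active = inhibition above a set limit at one or more doses, reproduced on every date tested; inconclusive = results disagree between test dates, or hit never tested in dose response; inactive = the rest.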 Not all results are given here. Results with a measured potency or affinity are listed apart.

Molecular target: Virion infectivity factor (Human immunodeficiency virus type 1 group M subtype B (isolate BH10)) + Virion infectivity factor (Human immunodeficiency virus type 1 group M subtype B (isolate BRU/LAI)) + Virion infectivity factor (Human immunodeficiency virus type 1 group M subtype B (isolate PCV12)) + Virion infectivity factor (Human immunodeficiency virus type 1 group M subtype B (isolate HXB2)) + DNA dC->dU-editing enzyme APOBEC-3G (Homo sapiens) (UniProt P69720+P69721+P69722+P69723+Q9HC16)
Experiment: HIV-1 Vif–A3G interaction blockers – biochemical, TR-FRET, GST-Vif 1-94, biotin-A3G peptide, dose response retest, primary screen (AID 1117319);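 note: Vif residues 1-94 fused to GST binding biotinylated APOBEC3G peptide 110-148; 0% = full assay without inhibitor and 100% = GST in place of GST-Vif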
Conditions: TR-FRET GST-Vif / biotin-A3G peptide binding; hits give high values

inhibition, inactive:
Cc1ccc(-c2cc(C(=O)NC3=NCCS3)c3ccccc3n2)cc1C -1.5%
O=S(=O)(CC=CCS(=O)(=O)c1ccccc1)c1ccccc1 -17%
Cc1nc2nc(C(F)(F)F)[nH]c2nc1C 0.02%
CC(C)(C)NC(=O)C(c1ccc(F)cc1)N(Cc1ccco1)C(=O)CCC(=O)Nc1nccs1 (stereo not given) 5.5%
CN[C@@H](C)C(=O)NC[C@H]1O[C@@H](n2cnc3c(N)ncnc32)[C@H](O)[C@@H]1O -3.01%
CC1(C)CC(=O)c2c(O)cc(O)cc2O1 -0.4%
C/C=C\C(=O)Nc1cccc(C2=NOC3(C2)C[C@H](C(N)=O)N(C(=O)/C=C/CC)C3)c1 (stereo not given in full) 5.75%
CCC(=O)Nc1cccc(C2=NOC3(C2)C[C@@H](C(N)=O)N(C(=O)CC(c2ccccc2)c2ccccc2)C3)c1 (stereo not given in full) 7.06%
C/C=C(/C)C(=O)Nc1cccc(C2=NOC3(C2)C[C@@H](C(N)=O)N(C(=O)CC(c2ccccc2)c2ccccc2)C3)c1 (stereo not given in full) 24%
C/C=C(/C)C(=O)Nc1cccc(C2=NOC3(C2)C[C@@H](C(N)=O)N(C(=O)/C=C/CC)C3)c1 (stereo not given in full) 13.8%
CCC(C)(C(=O)NC1CCCCC1)N(Cc1cccs1)C(=O)Cc1cccs1 (stereo not given) 23.9%
COc1cccc(OC)c1NC(=O)C1CCCN1C(=O)Nc1cccc(Cl)c1 (stereo not given) -0.22%
O=C(/C=C/c1cccc([N+](=O)[O-])c1)Nc1ccccn1 7.78%
CCOc1ccccc1NC(=O)COC(=O)COc1cccc2c1OC(C)(C)C2 2.02%
COC(=O)C(C)N1C(=O)S/C(=C\c2ccc(-c3ccc(C(=O)O)cc3C)o2)C1=O (stereo not given) 15.9%
O=C(O)c1ccccc1-c1ccc(/C=C2\SC(=O)N(c3ccccc3)C2=O)o1 3.86%
Cc1cccc(-n2ccnc2SCC(=O)O)c1C -0.53%
O=C(COc1ccc(Cl)cc1Cl)c1ccc[nH]1 19.3%
Cc1ccccc1OCC(=O)OCC(=O)c1ccc[nH]1 7.12%
Cc1ccnc(NC(=O)CCNC(=O)c2ccc(Cl)cc2)c1 -5.97%
COc1ccccc1N1CCN(C(=O)CSc2nnc(NC(=O)C3CC3)s2)CC1 9.27%
CN1CCc2cc(Cl)c(O)cc2[C@@H](c2ccccc2)C1 -6.09%
c1ccc(C2CNCCc3ccccc32)cc1 (stereo not given) -8.69%
CCc1cccc(C)c1NC(=O)Nc1c(Br)cnn1C -8.57%
Cc1ccc(S(=O)(=O)N2C[C@H]3[C@H]4C(=O)N(c5ccccc5)C(=O)[C@H]4C[C@H](OC(=O)NC4CCCC4)[C@@]3(O)C2)cc1 -0.48%
CC(OC(=O)c1ccc2c(c1)OCCO2)C(=O)NC1CCCCC1C (stereo not given) -7.15%
COc1cc(C=C2C(=O)c3ccccc3C2=O)ccc1O -0.66%
COc1ccc(C=C2C(=O)c3ccccc3C2=O)cc1O 4.34%
CCOC(=O)C1=C(C)NC(SCC(N)=O)=C(C#N)C1c1cccs1 (stereo not given) -2.81%
C#CCSC1=C(C#N)C(c2cccs2)C(C(=O)OCC)=C(C)N1 (stereo not given) 8.23%
Cn1c(SCC(=O)Nc2sc3c(c2C#N)CCC3)nnc1C1COc2ccccc2O1 (stereo not given) 2.45% and 32%
CCOC(=O)c1oc2ccccc2c1COC(=O)CNC(=O)c1cccc(C)c1 -6.29%
CN(C)Cc1c(C(=O)N/N=C/c2cccc(OCc3ccccc3)c2)nnn1-c1nonc1N 19.4%
CCN(CC)c1ccc(C(=O)NNC(=O)c2cccn2C)cc1 5.54%
O=C(O)c1ccc2c(c1)CCCN2 -1.03%
O=S(=O)(c1ccc2c(c1)CCCN2)N1CCCCC1 8.06%
CCOc1ccc(NC(=O)CN2CCN(CC(=O)Nc3ccc(C(N)=O)cc3)CC2)cc1 -3.98%
COc1ccc2c(c1)CC/C(=C/c1ccccn1)C2=O -2.19%
CCOc1ccc(/C=C/C2=Cc3c(sc(NC(=O)CSc4n[nH]c(N)n4)c3C#N)C(C)(C)C2)cc1 1.67%
Cc1ccsc1/C=C/C1=Cc2c(sc(NC(=O)CSc3n[nH]c(N)n3)c2C#N)C(C)(C)C1 22.1%
COC1C=COC2(C)Oc3c(C)c(O)c4c(O)c(c(CN5CCN(C)CC5)c(O)c4c3C2=O)NC(=O)C(C)=CC=CC(C)C(O)C(C)C(O)C(C)C(OC(C)=O)C1C (stereo not given) 13.7%
CO[C@H]1C=CO[C@@]2(C)Oc3c(C)c(O)c4c(O)c(c(C=NN5CCN(C6CCCC6)CC5)c(O)c4c3C2=O)NC(=O)C(C)=CC=C[C@H](C)[C@H](O)[C@@H](C)[C@@H](O)[C@@H](C)[C@H](OC(C)=O)[C@@H]1C -8.62%
CCCn1c2ccc(C)cc2c2nnc(SCCN3CCOCC3)nc21 -4.1%
CC(C)N1CCC(=O)NC1=O 3.79%
Cc1ccc(SCC2=NNC(=O)C2)cc1 74.7%
O=C1CC(CSc2ccc(Cl)cc2)=NN1 -2.88%
COc1ccc(CCNC(=O)c2ccc(NS(=O)(=O)c3c(C)noc3C)cc2)cc1OC -8.32%
COc1cccc(C(=O)N[C@@H](CCSC)c2nc3ccccc3[nH]2)c1 5.58%
N#CC1=C(N)C(C#N)(C#N)C(c2cccnc2)C2COCC=C12 (stereo not given) 0.31%
Cc1ccc(C2C3CSCC=C3C(C#N)=C(N)C2(C#N)C#N)cc1 (stereo not given) 8.68%
CCOC(=O)c1c(C)[nH]c(C(=O)OCC(=O)Nc2cccnc2Cl)c1C -0.74%
O=C(CN1/C(=C(/O)c2ccccc2)C(=O)c2ccccc2S1(=O)=O)c1ccccc1 -0.58%
Cc1ccc(C(=O)CN2/C(=C(\O)c3ccccc3)C(=O)c3ccccc3S2(=O)=O)c(C)c1 2.58%
COc1cccc(-c2nnc3sc(-c4ccco4)nn23)c1 5.27%
c1coc(-c2nn3c(-c4ccco4)nnc3s2)c1 24.5%
